Test results taken from PubChem BioAssay AID1159580 (chemical genetic matrix, 2015).
Values joined by “and” are separate entries in the source; they are usually repeats but may differ in a detail not shown here. Identical values can stand only once. Among all 5,500 compounds or so, about 2,000 (36%) were called active. Inconclusive results (about 18%) are left out. Cut-off read from the data, not from the text of the source: active = normalized growth mostly below about 0.91 (no sharp cut-off); inconclusive = no clear call, values can overlap the other calls; inactive = mostly above about 0.92. The list shows a part of the results.

Assay: chemical genetic growth profiling, strain panel (AID 1159580);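 note: tested at 20 µM; growth read once vehicle control cultures reached saturation at 30 °C; 1 = growth at the plate median or of vehicle wells; lower values mean less growth of the strain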
Settings: S. cerevisiae deletion strains, growth OD

Measured: normalized growth

CS(=O)(=O)c1ccc([C@@H](O)[C@@H](CO)NC(=O)C(Cl)Cl)cc1
inactive: locus YAL013W, strain DEP1, active compounds read low 0.978 | locus YAL021C, strain ccr4, active compounds read low 1.05 | locus YAL026C, strain drs2, active compounds read low 1.04 | locus YAL030W, strain snc1, active compounds read low 1.01 | locus YBL061C, strain skt5, active compounds read low 1.02 | locus YBR009C, strain hhf1, active compounds read low 1.01 | locus YBR021W, strain FUR4, active compounds read low 1.1 | locus YBR023C, strain chs3, active compounds read low 1.04 | locus YBR171W, strain sec66, active compounds read low 1.04 | locus YBR229C, strain ROT2, active compounds read low 0.964 | locus YBR231C, strain swc5, active compounds read low 1.02 | locus YBR279W, strain paf1, active compounds read low 1.04 | locus YCL011C, strain gbp2, active compounds read low 1.03 | locus YCL016C, strain dcc1, active compounds read low 1.04 | locus YCL029C, strain bik1, active compounds read low 0.981 | locus YCL069W, strain vba3, active compounds read low 1.03 | locus YCR088W, strain abp1, active compounds read low 1.03 | locus YDL005C, strain med2, active compounds read low 1.02 | locus YDL035C, strain GPR1, active compounds read low 0.988 | locus YDL040C, strain nat1, active compounds read low 1.02 | locus YDL074C, strain BRE1, active compounds read low 0.957 | locus YDL101C, strain DUN1, active compounds read low 0.967 | locus YDL134C, strain PPH21, active compounds read low 0.985 | locus YDL185W, strain tfp1, active compounds read low 0.941 | locus YDL192W, strain arf1, active compounds read low 0.981 | locus YDR001C, strain nth1, active compounds read low 1.02 | locus YDR069C, strain doa4, active compounds read low 1 | locus YDR101C, strain arx1, active compounds read low 0.998 | locus YDR137W, strain rgp1, active compounds read low 1.06 | locus YDR150W, strain NUM1, active compounds read low 0.977 | locus YDR159W, strain sac3, active compounds read low 0.942 | locus YDR162C, strain NBP2, active compounds read low 0.954 | locus YDR195W, strain ref2 1.01 | locus YDR297W, strain sur2, active compounds read low 1.02 | locus YDR318W, strain mcm21, active compounds read low 0.998 | locus YDR334W, strain swr1, active compounds read low 1.02 | locus YDR335W, strain msn5, active compounds read low 1.04 | locus YDR388W, active compounds read low 0.991 | locus YDR392W, strain spt3, active compounds read low 0.947 | locus YDR502C, strain sam2, active compounds read low 0.997 | locus YEL003W, strain gim4, active compounds read low 1.01 | locus YEL037C, strain rad23, active compounds read low 1.02 | locus YEL061C, strain CIN8 (second series), active compounds read low 1.02 | locus YEL061C, strain CIN8, active compounds read low 0.979 | locus YER015W, strain faa2, active compounds read low 1.02 | locus YER016W, strain bim1, active compounds read low 1.04 | locus YER110C, active compounds read low 0.974 | locus YER111C, strain swi4, active compounds read low 1.03 | locus YER155C, strain BEM2 (second series), active compounds read low 1.03 | locus YER155C, strain BEM2, active compounds read low 1 | locus YER167W, strain BCK2, active compounds read low 0.985 | locus YFR010W, strain ubp6, active compounds read low 1.02 | locus YGL078C, strain dbp3, active compounds read low 1 | locus YGL086W, strain mad1, active compounds read low 1 | locus YGL167C, strain pmr1, active compounds read low 1.02 | locus YGL173C, strain kem1, active compounds read low 1.02 | locus YGL227W, strain vid30, active compounds read low 1.02 | locus YGL240W, strain doc1, active compounds read low 0.996 | locus YGL248W, strain PDE1, active compounds read low 0.968 | locus YGL253W, strain hxk2, active compounds read low 1.05 | locus YGR078C, strain PAC10, active compounds read low 0.993 | locus YGR135W, strain pre9, active compounds read low 0.98 | locus YGR229C, strain SMI1, active compounds read low 0.979 | locus YGR252W, strain gcn5, active compounds read low 1.06 | locus YHR013C, strain ard1, active compounds read low 1.05 | locus YHR027C, strain rpn1, active compounds read low 1.02 | locus YHR030C, strain SLT2, active compounds read low 0.983 and 0.994 | locus YHR079C, strain IRE1 (second series), active compounds read low 0.998 | locus YHR079C, strain IRE1, active compounds read low 0.982 | locus YHR094C, strain hxt1, active compounds read low 0.991 | locus YHR129C, strain ARP1, active compounds read low 0.989 | locus YHR142W, strain chs7, active compounds read low 1.07 | locus YHR200W, strain rpn10, active compounds read low 0.989 | locus YIL066C, strain RNR3, active compounds read low 0.995 | locus YIL073C, strain SPO22, active compounds read low 0.998 | locus YIL125W, strain kgd1, active compounds read low 0.992 | locus YIR030C, strain dcg1, active compounds read low 0.978 | locus YJL092W, strain hpr5, active compounds read low 1.02 | locus YJL095W, strain BCK1 (second series), active compounds read low 1.01 | locus YJL095W, strain BCK1, active compounds read low 1 and 0.995 | locus YJL115W, strain asf1, active compounds read low 1.04 | locus YJL129C, strain trk1, active compounds read low 1.05 | locus YJL134W, strain LCB3, active compounds read low 0.974 | locus YJL154C, strain vps35, active compounds read low 1.03 | locus YJL164C, strain tpk1, active compounds read low 1.01 | locus YJL166W, strain qcr8, active compounds read low 1.02 | locus YJL168C, strain set2, active compounds read low 0.985 | locus YJL187C, strain SWE1 (second series), active compounds read low 0.975 | locus YJR043C, strain POL32, active compounds read low 1.01 | locus YJR066W, strain TOR1, active compounds read low 0.962 | locus YJR075W, strain HOC1, active compounds read low 0.983
